Data: PubChem BioAssay AID1159580 (chemical genetic matrix, 2015)
Where “and” joins values, the source holds several entries; their conditions need not be identical. Identical values can stand only once. Hit rate of the full screen: of about 5,500 compounds, about 2,000 (36%) were called active. Not shown: some 18% with an inconclusive outcome. No stated cut-off is given here; in the data, active means normalized growth mostly below about 0.91 (no sharp cut-off); inconclusive means no clear call, values can overlap the other calls; inactive means mostly above about 0.92. The list shows a part of the results.

Test: chemical genetic growth profiling, strain panel (AID 1159580);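 further: tested at 20 µM; growth read once vehicle control cultures reached saturation at 30 °C; 1 = growth at the plate median or of vehicle wells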
Details: S. cerevisiae deletion strains, growth OD

Measured: normalized growth

COc1cc(C)c(C(=O)Oc2cc(C)c(C(=O)O)c(O)c2C)c(OC)c1C
inactive: locus YAL021C, strain ccr4, stronger effect = lower value 1.01 | locus YAL026C, strain drs2, stronger effect = lower value 0.965 | locus YAL030W, strain snc1, stronger effect = lower value 0.994 | locus YBL061C, strain skt5, stronger effect = lower value 0.987 | locus YBR009C, strain hhf1, stronger effect = lower value 0.91 | locus YBR021W, strain FUR4, stronger effect = lower value 0.995 | locus YBR023C, strain chs3, stronger effect = lower value 0.983 | locus YBR171W, strain sec66, stronger effect = lower value 0.969 | locus YBR229C, strain ROT2, stronger effect = lower value 0.993 | locus YBR231C, strain swc5, stronger effect = lower value 0.98 | locus YBR279W, strain paf1, stronger effect = lower value 0.995 | locus YCL011C, strain gbp2, stronger effect = lower value 0.968 | locus YCL016C, strain dcc1, stronger effect = lower value 0.986 | locus YCL029C, strain bik1, stronger effect = lower value 1.02 | locus YCL061C, strain MRC1, stronger effect = lower value 0.974 | locus YCL069W, strain vba3, stronger effect = lower value 0.976 | locus YCR088W, strain abp1, stronger effect = lower value 0.994 | locus YDL005C, strain med2, stronger effect = lower value 0.992 | locus YDL035C, strain GPR1, stronger effect = lower value 0.991 | locus YDL040C, strain nat1, stronger effect = lower value 0.974 | locus YDL074C, strain BRE1, stronger effect = lower value 0.982 | locus YDL101C, strain DUN1, stronger effect = lower value 1.02 | locus YDL134C, strain PPH21, stronger effect = lower value 1.02 | locus YDL185W, strain tfp1, stronger effect = lower value 1.02 | locus YDL192W, strain arf1, stronger effect = lower value 1 | locus YDR001C, strain nth1, stronger effect = lower value 0.972 | locus YDR069C, strain doa4, stronger effect = lower value 0.993 | locus YDR101C, strain arx1, stronger effect = lower value 1.01 | locus YDR137W, strain rgp1, stronger effect = lower value 0.906 | locus YDR159W, strain sac3, stronger effect = lower value 0.89 | locus YDR162C, strain NBP2, stronger effect = lower value 0.98 | locus YDR195W, strain ref2 0.966 | locus YDR297W, strain sur2, stronger effect = lower value 0.988 | locus YDR318W, strain mcm21, stronger effect = lower value 1 | locus YDR334W, strain swr1, stronger effect = lower value 1 | locus YDR335W, strain msn5, stronger effect = lower value 0.993 | locus YDR388W, stronger effect = lower value 1.01 | locus YDR502C, strain sam2, stronger effect = lower value 1 | locus YEL003W, strain gim4, stronger effect = lower value 0.968 | locus YEL037C, strain rad23, stronger effect = lower value 0.982 | locus YEL061C, strain CIN8 (second series), stronger effect = lower value 0.982 | locus YEL061C, strain CIN8, stronger effect = lower value 1 | locus YER015W, strain faa2, stronger effect = lower value 0.99 | locus YER016W, strain bim1, stronger effect = lower value 0.984 | locus YER110C, stronger effect = lower value 1.02 | locus YER111C, strain swi4, stronger effect = lower value 0.97 | locus YER155C, strain BEM2, stronger effect = lower value 1 | locus YER167W, strain BCK2, stronger effect = lower value 0.999 | locus YFR010W, strain ubp6, stronger effect = lower value 0.991 | locus YGL078C, strain dbp3, stronger effect = lower value 0.986 | locus YGL086W, strain mad1, stronger effect = lower value 1.02 | locus YGL167C, strain pmr1, stronger effect = lower value 0.964 | locus YGL173C, strain kem1, stronger effect = lower value 0.975 | locus YGL227W, strain vid30, stronger effect = lower value 0.969 | locus YGL240W, strain doc1, stronger effect = lower value 0.941 | locus YGL248W, strain PDE1, stronger effect = lower value 1.01 | locus YGL253W, strain hxk2, stronger effect = lower value 0.949 | locus YGR078C, strain PAC10, stronger effect = lower value 0.992 | locus YGR135W, strain pre9, stronger effect = lower value 1 | locus YGR252W, strain gcn5, stronger effect = lower value 0.905 | locus YHR013C, strain ard1, stronger effect = lower value 0.887 | locus YHR027C, strain rpn1, stronger effect = lower value 1 | locus YHR030C, strain SLT2, stronger effect = lower value 1.02 and 0.932 | locus YHR079C, strain IRE1 (second series), stronger effect = lower value 1.02 | locus YHR094C, strain hxt1, stronger effect = lower value 1.01 | locus YHR129C, strain ARP1, stronger effect = lower value 1.01 | locus YHR142W, strain chs7, stronger effect = lower value 0.994 | locus YHR200W, strain rpn10, stronger effect = lower value 1 | locus YIL066C, strain RNR3, stronger effect = lower value 1 | locus YIL073C, strain SPO22, stronger effect = lower value 1.06 | locus YIL125W, strain kgd1, stronger effect = lower value 0.996 | locus YIR030C, strain dcg1, stronger effect = lower value 1.01 | locus YJL092W, strain hpr5, stronger effect = lower value 0.983 | locus YJL095W, strain BCK1 (second series), stronger effect = lower value 0.988 | locus YJL095W, strain BCK1, stronger effect = lower value 0.998 and 0.884 | locus YJL115W, strain asf1, stronger effect = lower value 0.991 | locus YJL134W, strain LCB3, stronger effect = lower value 1.01 | locus YJL154C, strain vps35, stronger effect = lower value 0.979 | locus YJL164C, strain tpk1, stronger effect = lower value 0.993 | locus YJL166W, strain qcr8, stronger effect = lower value 0.953 | locus YJL168C, strain set2, stronger effect = lower value 1 | locus YJL187C, strain SWE1 (second series), stronger effect = lower value 1.03 | locus YJL187C, strain SWE1, stronger effect = lower value 0.993 | locus YJR043C, strain POL32, stronger effect = lower value 0.998 | locus YJR066W, strain TOR1, stronger effect = lower value 0.975 | locus YJR075W, strain HOC1, stronger effect = lower value 1.01 | locus YKL009W, strain mrt4, stronger effect = lower value 0.992 | locus YKL068W, stronger effect = lower value 1 | locus YKL085W, strain MDH1 (second series), stronger effect = lower value 0.995 | locus YKL085W, strain MDH1, stronger effect = lower value 0.995 | locus YKL160W, strain elf1, stronger effect = lower value 0.991 | locus YKL190W, strain CNB1, stronger effect = lower value 1.01 | locus YKR001C, strain vps1, stronger effect = lower value 0.956 | locus YKR026C, strain gcn3, stronger effect = lower value 0.979 | locus YKR091W, strain srl3, stronger effect = lower value 0.981 | locus YLL001W, strain dnm1, stronger effect = lower value 1 | locus YLL026W, stronger effect = lower value 0.968 | locus YLL041C, strain sdh2, stronger effect = lower value 0.982 | locus YLR027C, strain aat2, stronger effect = lower value 0.991 | locus YLR039C, strain RIC1, stronger effect = lower value 1.03 | locus YLR058C, strain SHM2, stronger effect = lower value 1.01 | locus YLR102C, strain apc9, stronger effect = lower value 1.02 | locus YLR221C, strain rsa3, stronger effect = lower value 1.01 | locus YLR258W, strain gsy2, stronger effect = lower value 0.947 | locus YLR262C, strain YPT6 (second series), stronger effect = lower value 0.943 | locus YLR262C, strain YPT6, stronger effect = lower value 1.03 | locus YLR268W, strain sec22, stronger effect = lower value 1.03 | locus YLR330W, strain CHS5, stronger effect = lower value 1.01 | locus YLR342W, strain FKS1 (second series), stronger effect = lower value 0.985 | locus YLR342W, strain FKS1, stronger effect = lower value 0.978 | locus YLR357W, strain rsc2, stronger effect = lower value 0.94 | locus YLR370C, strain arc18, stronger effect = lower value 0.999 | locus YLR371W, strain rom2, stronger effect = lower value 1.02 | locus YLR384C, strain iki3, stronger effect = lower value 0.992 | locus YLR418C, strain cdc73, stronger effect = lower value 0.859 | locus YML016C, strain PPZ1, stronger effect = lower value 1.01 | locus YML032C, strain rad52, stronger effect = lower value 0.985 | locus YML120C, strain ndi1, stronger effect = lower value 0.971 | locus YML124C, strain tub3, stronger effect = lower value 1.01 | locus YMR058W, strain fet3, stronger effect = lower value 0.984 | locus YMR078C, strain ctf18, stronger effect = lower value 1 | locus YMR125W, strain sto1, stronger effect = lower value 0.912 | locus YMR129W, stronger effect = lower value 0.97 | locus YMR223W, strain ubp8, stronger effect = lower value 0.994 | locus YMR231W, strain pep5, stronger effect = lower value 0.988 | locus YMR307W, strain GAS1, stronger effect = lower value 0.978 | locus YNL067W, strain RPL9B, stronger effect = lower value 1.04 | locus YNL128W, strain TEP1, stronger effect = lower value 1.03 | locus YNL153C, strain GIM3, stronger effect = lower value 1.01 | locus YNL183C, strain NPR1, stronger effect = lower value 0.955 | locus YNL209W, strain ssb2, stronger effect = lower value 1 | locus YNL233W, strain BNI4, stronger effect = lower value 1 | locus YNL248C, strain rpa49, stronger effect = lower value 1.01 | locus YNL250W, strain rad50, stronger effect = lower value 1.03 | locus YNL271C, strain bni1, stronger effect = lower value 1.01 | locus YNL298W, strain CLA4, stronger effect = lower value 0.934 | locus YNL307C, strain MCK1, stronger effect = lower value 1 | locus YNL322C, strain KRE1 (second series), stronger effect = lower value 0.996 | locus YNL322C, strain KRE1, stronger effect = lower value 1 | locus YNR049C, strain mso1, stronger effect = lower value 0.978 | locus YNR052C, strain pop2, stronger effect = lower value 1 | locus YOL012C, strain htz1 1.06 | locus YOL147C, strain pex11, stronger effect = lower value 1.01 | locus YOR001W, strain rrp6, stronger effect = lower value 0.989 | locus YOR061W, strain CKA2, stronger effect = lower value 1.01 | locus YOR069W, strain VPS5, stronger effect = lower value 1.02 | locus YOR070C, strain gyp1, stronger effect = lower value 0.983 | locus YOR080W, strain dia2, stronger effect = lower value 0.997 | locus YOR083W, strain WHI5, stronger effect = lower value 1.03 | locus YOR106W, strain vam3, stronger effect = lower value 1 | locus YOR136W, strain idh2, stronger effect = lower value 1.02 | locus YOR144C, strain elg1, stronger effect = lower value 1.01 | locus YOR184W, strain ser1, stronger effect = lower value 0.986 | locus YOR265W, strain rbl2, stronger effect = lower value 0.992 | locus YOR270C, strain vph1, stronger effect = lower value 0.928 | locus YOR290C, strain snf2, stronger effect = lower value 0.931 | locus YOR316C, strain cot1, stronger effect = lower value 1.01 | locus YPL051W, strain arl3, stronger effect = lower value 1 | locus YPL055C, strain LGE1, stronger effect = lower value 1.01 | locus YPL078C, strain atp4, stronger effect = lower value 0.986 | locus YPL106C, strain sse1, stronger effect = lower value 0.974 | locus YPL240C, strain hsp82, stronger effect = lower value 0.979 | locus YPL241C, strain CIN2, stronger effect = lower value 0.995 | locus YPL256C, strain CLN2, stronger effect = lower value 0.917 | locus YPR119W, strain clb2, stronger effect = lower value 1.01 | locus YPR141C, strain kar3, stronger effect = lower value 1.03 | locus YPR163C, strain tif3, stronger effect = lower value 1.01 | locus YPR167C, strain met16, stronger effect = lower value 1.01 | strain wtn01, stronger effect = lower value 1.04
active: locus YDR392W, strain spt3, stronger effect = lower value 0.479 | locus YER155C, strain BEM2 (second series), stronger effect = lower value 0.708 | locus YHR079C, strain IRE1, stronger effect = lower value 0.845 | locus YJL129C, strain trk1, stronger effect = lower value 0.867 | locus YLR113W, strain HOG1, stronger effect = lower value 0.557 | locus YLR320W, strain mms22, stronger effect = lower value 0.859 | locus YMR205C, strain PFK2, stronger effect = lower value 0.852 | locus YNL071W, strain lat1, stronger effect = lower value 0.869 | locus YOR231W, strain MKK1, stronger effect = lower value 0.777
